Reference: PubChem BioAssay AID1489 (National Center for Advancing Translational Sciences (NCATS), 2009)
Results filed as inconclusive are left out. Active and inactive are the calls of the source. Calls come from the whole dose curve; as a rule, active = well fitted antagonist curve with a large enough effect in the main read-out, with a control signal flat; inconclusive = small, poorly fitted or top-dose-only effect; inactive = no such curve, though single readings can be large or run the other way.

These compounds were tested against Neuropeptide S receptor (Homo sapiens) (UniProt Q6W5P4) (assay: Confirmation Concentration-Response Assay for Antagonists of the Neuropeptide S Receptor: Calcium Signal Transduction). Details: CHO-NPSR cells, NPS-induced calcium flux, FDSS; series mostly up to 19.3 µM.
Neuropeptide S receptor (Homo sapiens), sequence (Q6W5P4 whole entry, looked up): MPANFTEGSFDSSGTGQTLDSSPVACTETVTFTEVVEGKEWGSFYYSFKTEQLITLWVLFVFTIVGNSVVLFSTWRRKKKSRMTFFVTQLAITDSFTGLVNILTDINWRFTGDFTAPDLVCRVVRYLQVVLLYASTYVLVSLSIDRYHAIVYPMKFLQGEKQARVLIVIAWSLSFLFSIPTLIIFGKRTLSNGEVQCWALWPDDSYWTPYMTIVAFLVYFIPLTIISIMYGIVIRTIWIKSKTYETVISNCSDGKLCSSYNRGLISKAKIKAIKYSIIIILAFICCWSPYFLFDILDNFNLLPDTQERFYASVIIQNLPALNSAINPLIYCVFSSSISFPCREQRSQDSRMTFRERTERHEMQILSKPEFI
Text: NIH Chemical Genomics Center [NCGC] NIH Molecular Libraries Probe Production centers Network [MLPCN] MLPCN Grant: X01-DA026210-01 Assay Submitter (PI): Heilig, Markus Alexander NCGC Assay Overview: Neuropeptide S receptor (NPSR), previously known as GPR154, is a recently de-orphanized G protein coupled receptor. Its endogenous ligand is the 20 amino acids peptide Neuropeptide S (NPS). […] NPS and its receptor are found in various tissues. Specifically they are highly expressed in brain areas that have been implicated in modulation of arousal, stress and anxiety. Central administration of NPS in mice produces an unusual profile of activity by inducing wakefulness and arousal, while at the same time suppressing anxiety. Therefore, NPSR may represent a novel drug target for the treatment of sleep and anxiety disorders. To identify NPSR antagonists, we developed a cell-based assay with transfected NPS receptor. NPS can stimulate the production of cAMP as well as release intracellular calcium in Chinese hamster ovary cells stably expressing NPS receptor. This change in intracellular calcium can be detected using a calcium indicator dye on a calcium imaging plate reader system (FDSS).
NCGC Assay Protocol Summary: A Chinese hamster ovary (CHO) cell line stably expressing the NPS receptor (CHO-NPSR) was obtained from Dr. Heilig lab at NIAAA and maintained in F-12 Kaighn's media (Invitrogen, Carlsbad, CA, 21127) supplemented with 10 % FBS, 100 units/ml penicillin, 100 ug/ml streptomycin and 250 ug/ml geneticin at 37C, 5% CO2 in a humidified atmosphere. Before the assay, aliquots of cells were frozen and stored at -135C. The assay was performed on a FDSS-7000 kinetic plate reader in 1536-well format. For both agonist (1-220s) and antagonist (221-400s) phases, the maximums of kinetic fluorescence responses were converted separately into text files using the instrument's software data export utility. Data for agonist response were normalized to the controls for basal activity (DMSO only) and 100% activation (NPS). […] AC50 values were determined from concentration-response data modeled with the standard Hill equation. NPS 1536-well FDSS assay protocol: (1) Frozen CHO-NPSR cells were thaw, washed once with fresh media and resuspended in F-12 Kaighn's media supplemented with 10 % FBS, 100 units/ml penicillin and 100 ug/ml streptomycin. Cells were plated at 3 ul/well (1200 cells) to black, clear-bottom, tissue-culture treated 1536-well plates, and then cultured at 37C, 5 % CO2 for 16 to 30 hours. (2) Add 3 ul of calcium dye (from High Performance PBX Calcium Assay Kit, BD Biosciences). The calcium dye was prepared according to the manufactory's instruction. (3) Incubation at 37C, 5 % CO2 for 60 to 120 min. (4) Load plates to FDSS-7000. The following steps were performed on FDSS-7000. (5) Record fluorescent background (Ex 480 nm, Em 520-560 nm) for 10 s. (6) Add 23 nl/well of compound in DMSO solution. The final titration for each compound was between 0.6 nM and 46 uM. Record agonist response for 210 s. (7) Add 2 ul of stimulation reagent (1X HBSS buffer, 0.1% BSA, 60 nM NPS). Record antagonist response for 140 s. Keywords: MLSMR, MLPCN, NIH Roadmap, qHTS, NCGC, NPS, Neuropeptide S Antagonists

Structure (SMILES) | Potency
CCOC(=O)c1c(-n2c(C)cc(C=C3C(=O)NC(=S)NC3=O)c2C)sc2c1CCCC2 | 2000 nM (active)
Cc1cc(C=C2C(=O)NC(=S)NC2=O)c(C)n1-c1ccc2c(c1)OCO2 | 12600 nM (active)
Cc1cccc(N2C(=O)NC(=O)/C(=C\c3cnn(-c4ccccc4)c3)C2=O)c1 | 10000 nM (active)
C=C1C(=O)O[C@@H]2C[C@@H](C)[C@@H]3C=CC(=O)[C@@]3(C)[C@@H](OC(=O)CC(=O)O[C@H]3[C@@H]4C(=C)C(=O)O[C@@H]4C[C@@H](C)[C@@H]4C=CC(=O)[C@]43C)[C@H]12 | 89.1 nM (active)
C=C(C=O)C[C@@H]1C[C@H](O)C2OC3C[C@]4(C)OC5/C=C\CC6OC7C(CC=CCC6OC5CCCC4OC3CC2O1)OC1CC2OC3CC(=O)OC3C[C@@H](C)C[C@@]2(C)OC1C[C@@H]7C (stereo not given in full) | 501 nM (active)
C[C@H]1CCCC(=O)CCCCCc2cc(O)cc(O)c2C(=O)O1 | inactive
C=CCN1C(=O)/C(=C/c2cccs2)C(=O)NC1=S | 11200 nM (active)
CC(=O)Nc1cc([As](=O)(O)O)ccc1O | inactive
Cc1c(P(=S)(c2ccccc2)c2ccccc2)[n+]2ccccc2n1C | 200 nM (active)
CNc1ccc2oc(C[C@H]3O[C@@]4(CC[C@H]3C)O[C@H]([C@H](C)C(=O)c3ccc[nH]3)[C@H](C)C[C@H]4C)nc2c1C(=O)O | 15.8 nM (active)
